Compounds with a hit are over-represented: about 2.3% of the library has one in this group of screens.
TsaE inh: qHTS Assay for Inhibitors of YjeE | tRNA threonylcarbamoyladenosine biosynthesis protein TsaE (Escherichia coli (strain … | purified YjeE enzyme, qHTS inhibition assay | Potency, µM | hit rate 0.05% among 71,000 | AID 605, 2007
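Fluorescence polarization of a BODIPY Texas Red–ADP probe (2 uM) bound to purified YjeE (10 uM) was read after 15 min room-temperature incubation with compounds. Loss of polarization marks inhibitors; ADP serves as titrated control.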
Pol III holo inh: qHTS Assay for Inhibitors of DNA Polymerase III Holoenzyme System; hit rate 0.25% among 71,000; reconstituted DNA polymerase III holoenzyme replication, biochemical; Potency, µM (titrated, usually from 57.1 µM); AID 603, 2007
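Reconstituted *E. coli* holoenzyme (0.35 nM Pol III, 1 nM beta, 154 nM SSB, 2 nM primase) was preincubated with compound for 15 min at RT. Synthesis on 1.4 nM ssM13Gori ran 35 min, then was stopped with PicoGreen/EDTA and read as dsDNA fluorescence.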
Tau filament bind: qHTS Assay for Tau Filament Binding. Microtubule-associated protein tau (Homo sapiens), P10636. recombinant tau filaments, thioflavin S fluorescence, 15 h; filaments grown with octadecylsulfate alongside compound. Potency, µM (titrated, usually from 57.1 µM). hit rate 2% among 71,000. AID 596, 2007;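 further: actives lower thioflavin S fluorescence by blocking filaments or displacing dye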
Target sequence (P10636 whole entry, looked up): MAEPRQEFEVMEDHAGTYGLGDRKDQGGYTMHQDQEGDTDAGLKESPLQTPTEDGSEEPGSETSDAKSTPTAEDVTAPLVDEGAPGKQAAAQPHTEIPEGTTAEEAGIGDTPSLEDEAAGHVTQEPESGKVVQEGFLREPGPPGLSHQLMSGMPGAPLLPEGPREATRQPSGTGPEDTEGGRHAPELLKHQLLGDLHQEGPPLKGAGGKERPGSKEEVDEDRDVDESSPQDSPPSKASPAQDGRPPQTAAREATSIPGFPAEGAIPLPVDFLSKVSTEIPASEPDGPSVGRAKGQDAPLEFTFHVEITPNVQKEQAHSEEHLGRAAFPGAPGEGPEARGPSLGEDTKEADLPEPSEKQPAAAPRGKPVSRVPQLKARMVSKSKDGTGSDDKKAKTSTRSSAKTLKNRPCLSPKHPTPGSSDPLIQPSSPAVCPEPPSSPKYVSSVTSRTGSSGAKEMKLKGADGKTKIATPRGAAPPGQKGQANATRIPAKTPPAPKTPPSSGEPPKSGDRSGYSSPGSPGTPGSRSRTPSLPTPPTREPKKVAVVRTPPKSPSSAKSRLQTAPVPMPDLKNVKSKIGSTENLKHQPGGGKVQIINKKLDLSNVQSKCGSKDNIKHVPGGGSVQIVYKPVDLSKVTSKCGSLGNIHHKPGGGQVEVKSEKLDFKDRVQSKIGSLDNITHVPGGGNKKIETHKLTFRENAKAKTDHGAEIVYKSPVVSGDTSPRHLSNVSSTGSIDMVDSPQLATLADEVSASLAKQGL
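His-tagged recombinant human tau (exons 2, 3 and 10 included), 1 uM, was induced to fibrillize by 30 uM sodium octadecylsulfate with compound present. After 15 h at 37 C, thioflavine S fluorescence (ex 450, em 510 nm) was read.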
BRCT PPI red: qHTS Assay for Inhibitors of BRCT-Phosphoprotein Interaction (Red Fluorophore). Breast cancer type 1 susceptibility protein (Homo sapiens), P38398. BRCT-phosphopeptide binding, red fluorescence polarization. Potency, µM (top dose mostly 76.9 µM), hits mostly inhibitors. hit rate 0.03% among 75,000
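Rhodamine-labelled pBACH1 10-mer (100 nM) bound to BRCT domain (100 nM) at pH 7.3; compounds incubated 12 min room temperature, polarization read. Free peptide defines full inhibition; unlabelled decapeptide titrated as control.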
BRCT PPI green: qHTS Assay for Inhibitors of BRCT-Phosphoprotein Interaction (Green Fluorophore). hit rate 0.05% among 75,000. AID 875, 2007. Breast cancer type 1 susceptibility protein (Homo sapiens), P38398. Potency, µM (highest dose often 76.9 µM), actives largely listed as inhibitors. BRCA1 BRCT-phosphopeptide binding, green fluorescence polarization
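Fluorescence polarization: His-tagged BRCT (~35 kDa BRCA1 C-terminus, 250 nM) bound to 100 nM fluorescein-labeled phosphorylated 10-aa BACH1 peptide, pH 7.3 phosphate buffer with DTT and Tween 20. Compounds incubated 12 min at room temperature; inhibition read as lowered polarization.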
Hsp90 Hop PPI: qHTS Assay for Disrupters of an Hsp90 Co-Chaperone Interaction; AID 595, 2007; Hsp90 C-terminal peptide / TPR2A (Hop) interaction, human; AlphaScreen TPR2A-His6 binding biotin-Hsp90 C-terminal peptide; Potency, µM (highest dose often 57 µM); hit rate 0.44% among 71,000; active means well fitted curve in either direction with a large enough effect; inconclusive means small, poorly fitted or top-dose-only effect, or another doubt
Of the large screens only hits and unclear results are named; the others gave an inactive call. Unless noted, the call rests on the fitted dose curve; in most records, active means well fitted curve in the direction sought with a large enough effect; inconclusive means small, poorly fitted or top-dose-only effect, or another doubt; inactive means no such curve, though single readings can be large; an effect the other way counts as inactive or inconclusive.

CCN(CC)CC[n+]1ccc2c(C)c3[nH]c4ccccc4c3c(C)c2c1	Pol III holo inh 3.98µM
Cc1ccc(O)c(-c2cc(C(F)(F)C(F)F)[nH]n2)c1	none
CCOC(=O)c1sc(NCc2ccco2)c(-c2nc3ccccc3s2)c1N	none
CCOc1cc(C2CC(=O)N3CN(C4CCCCC4)CSC3=C2C#N)ccc1O (centres undefined)	none
Oc1ccc2ccccc2c1/C=C\c1ccc2c(Br)cc(Br)c(O)c2n1	Tau filament bind 2.51µM
COc1ncc2nc(-c3cn(C)c4ccccc34)c(=O)n(-c3ccccc3)c2n1	none
Cc1cc(-c2csc(NC(=O)c3cc4ccccc4o3)n2)c(C)n1C	Tau filament bind 10µM
CC(C)n1c2ccccc2c2nc3ccccc3nc21	Hsp90 Hop PPI 31.6µM
CCCC=O	none
O=c1c(-c2cccs2)nc2cnc(N3CCOCC3)nc2n1-c1ccccc1	Hsp90 Hop PPI 3.16µM
O=C(Nc1cnn(C23CC4CC(CC(C4)C2)C3)c1)c1cnn2c(C(F)(F)F)cc(-c3ccco3)nc12	Tau filament bind 2µM
CCc1nc(N2CCN(C(=O)c3ccco3)CC2)c2oc3ccccc3c2n1	none
COc1ccccc1CNc1cc(-c2ccccc2C(F)(F)F)ncn1	none
COc1ccc(C(=O)CSc2nn3c(=O)c(C(C)(C)C)nnc3s2)cc1	Hsp90 Hop PPI inconclusive
O=S(=O)(O)O	none
CN1/C(=C\C(=O)C(F)F)C(C)(C)c2ccccc21	none
CN(C)c1ccc(NC(=O)Cn2cc3c(n2)CCCC3)cc1	Tau filament bind 12.6µM, Hsp90 Hop PPI inconclusive
Cc1cccc(-n2cnc3c(c2=O)c2nc4ccccc4nc2n3Cc2ccco2)c1	Tau filament bind 12.6µM
COc1ccccc1CNc1ncnc2ccc(-c3ccccc3C#N)cc12	none
COc1cc(NC(=O)c2ccc(C)cc2)c(OC)cc1NC(=O)CN1CCOCC1	none
COc1cc(NC(=O)c2ccccc2)cc(OC)c1	Tau filament bind 10µM
CCC(C)NC(=O)c1ccccc1C(=O)NC(C)CC (centres undefined)	none
CCCNC(=O)c1cc(-c2ccco2)on1	none
O=C(c1ccccc1)N1CCN(c2ccc(NCc3ccc4c(c3)OCO4)cc2)CC1	Tau filament bind 31.6µM, Hsp90 Hop PPI inconclusive
NCCCCCCCCCCNS(=O)(=O)c1cccc2c(Cl)cccc12	none
Cc1cc(NC(=O)c2cc(-c3ccncc3)nc3c(C)cccc23)no1	Tau filament bind 3.16µM
CCOC(=O)c1c(C)c(C(=O)Nc2ccc(N(C)C)cc2)c(C)n1CC	Tau filament bind 15.8µM
CC(C)C[C@@H](CC(=O)N[C@@H](CCC(=O)O)CC(=O)O)NC(=O)[C@@H]1CCCC[C@H]1NC(=O)C[C@H](CCCN)NC(=O)C[C@H](Cc1c[nH]c2ccccc12)NC(=O)[C@@H]1CCCC[C@H]1N	none (no result: BRCT PPI red, BRCT PPI green)
CC(C)[C@@H](CC(=O)N[C@@H]1CCNC[C@H]1C(=O)N[C@H](CC(=O)N[C@@H](CCC(=O)O)CC(=O)O)Cc1ccccc1)NC(=O)C[C@H](Cc1c[nH]c2ccccc12)NC(=O)[C@@H]1CCCC[C@H]1N	TsaE inh inconclusive, Hsp90 Hop PPI 31.6µM (no result: BRCT PPI red, BRCT PPI green)
c1ccc2cc(C3=NCCN3)ncc2c1	Tau filament bind inconclusive, Hsp90 Hop PPI inconclusive
Fc1ccc(-c2nc3nc4ccccc4nc3n2Cc2ccco2)cc1	Tau filament bind 15.8µM
CCCc1c(OCCCOc2ccc(OCC(=O)O)cc2)ccc(CC=O)c1O	Tau filament bind inconclusive
O=c1c(-c2cccc(Cl)c2)nc2cncnc2n1Cc1ccccc1Cl	Tau filament bind 6.31µM
COc1ccc(N2CCC(CNC(=O)Nc3ccc(OC)cc3OC)C2)cc1 (centres undefined)	Tau filament bind 20µM, Hsp90 Hop PPI inconclusive
CC1=C(C(=O)O)N2C(=O)[C@@H](NC(=O)[C@@H](N)c3ccccc3)[C@@H]2SC1	none
CCCC(=Nc1ccccc1)C1=C(O)C(C(=O)OC)C(C)(C)CC1=O (centres undefined)	none
CC(=O)Nc1ccccc1-c1nc2ccc(C(=O)N3CCN(c4ccccc4)CC3)cc2[nH]c1=O	Tau filament bind 15.8µM
CC(=O)N1CCN(c2ccc(NCc3cccs3)cc2)CC1	Tau filament bind 25.1µM
CC1=NN(c2ccccc2)C(=O)[C@@H]1N=Nc1ccc(S(N)(=O)=O)cc1	Tau filament bind 4µM
CC(C)(Oc1ccc(-c2ccco2)cc1)C(=O)O	none
Cc1conc1NC(c1cccs1)c1ccc2cccnc2c1O (centres undefined)	Tau filament bind 12.6µM, Hsp90 Hop PPI 25.1µM
Cc1noc(C)c1C(=O)N1CCC2(CCN(Cc3ccccc3)CC2)CC1	none
CC(C)(C)c1ccccc1OCCCCCNCCO	Tau filament bind 10µM
CCn1nc(NC(=O)c2ccncc2)c2cc3ccccc3nc21	none
O=S(=O)(NCCCCCCc1ccccc1)c1cccc2c(Cl)cccc12	Tau filament bind inconclusive, Hsp90 Hop PPI 40µM
Cc1ccc(S(=O)(=O)OC[C@@H]2CN3[C@H](c4ccc(Br)cc4)[C@H](C)CC[C@H]3C(=O)O2)cc1	none (no result: TsaE inh, Pol III holo inh, Tau filament bind, Hsp90 Hop PPI)
CN1CCN(C(=O)CSc2nc(-c3cccs3)cc(-c3cccs3)c2C#N)CC1	Tau filament bind 7.94µM
O=c1[nH]c2ccc(Cl)cc2c(-c2ccccc2)c1CN1CCOCC1	Tau filament bind 12.6µM
COc1cccc2c1C(=O)c1c(O)c3c(c(O)c1C2=O)C[C@@](O)(C(C)=O)C[C@@H]3O[C@H]1C[C@H](N)[C@H](O)[C@H](C)O1	Pol III holo inh 0.158µM, Tau filament bind 0.126µM, BRCT PPI red 15.8µM, Hsp90 Hop PPI inconclusive
COc1ccc2[nH]cc(CCNc3ccnc(-c4ccccc4C)n3)c2c1	Tau filament bind 15.8µM, Hsp90 Hop PPI inconclusive
CCCn1cnc2c(c1=O)c1nc3ccccc3nc1n2Cc1ccccc1OC	none
COCCn1c(C)nc2oc3ccc(Br)cc3c(=O)c2c1=O	Tau filament bind 16µM
Cc1ccc2cccc(S(=O)(=O)Nc3ccc4c(c3)OCO4)c2n1	Tau filament bind 7.94µM, Hsp90 Hop PPI inconclusive

Screening results (PubChem BioAssay)
